# From paper PMC5540273 (PLoS ONE, 2017)
# Where “and” joins values, the source holds several entries; their conditions need not be identical. Equal entries are not always repeated. Where two headings read alike, the source gives them in different places.
# Columns and labels:
# [1] = tested on: RPS6KA5(Kin.Dom.2-C-terminal); details: concentration: 1 μM, replicates: in singlicate, n = 1
# [2] = tested on: T1, RSK1(Kin.Dom.1-N-terminal); details: concentration: 1 μM, replicates: in singlicate, n = 1
# T1 construct: gene RPS6KA1
# [3] = tested on: T2, RSK1(Kin.Dom.2-C-terminal); details: concentration: 1 μM, replicates: in singlicate, n = 1
# T2 construct: gene RPS6KA1
# [4] = tested on: T3, RSK2(Kin.Dom.1-N-terminal); details: concentration: 1 μM, replicates: in singlicate; n = 1
# T3 construct: gene RPS6KA3
# [5] = tested on: T4, RSK2(Kin.Dom.2-C-terminal); details: concentration: 1 μM, replicates: in singlicate, n = 1
# T4 construct: gene RPS6KA3
# [6] = tested on: T5, RSK3(Kin.Dom.1-N-terminal); details: concentration: 1 μM, replicates: in singlicate, n = 1
# T5 construct: gene RPS6KA2
# [7] = tested on: T6, RSK3(Kin.Dom.2-C-terminal); details: concentration: 1 μM, replicates: in singlicate; n = 1
# T6 construct: gene RPS6KA2
# [8] = tested on: T7, RSK4(Kin.Dom.1-N-terminal); details: concentration: 1 μM, replicates: in singlicate, n = 1
# T7 construct: gene RPS6KA6
# [9] = tested on: T8, RSK4(Kin.Dom.2-C-terminal); details: concentration: 1 μM, replicates: in singlicate, n = 1
# T8 construct: gene RPS6KA6
# S6K1 = details: concentration: 1 μM, replicates: in singlicate; n = 1
# SBK1 = details: concentration: 1 μM, replicates: in singlicate, n = 1
# SGK2 = details: concentration: 1 μM, replicates: in singlicate, n = 1
# SGK3 = details: concentration: 1 μM, replicates: in singlicate, n = 1
# SGK = details: concentration: 1 μM, replicates: in singlicate, n = 1
# SIK2 = details: concentration: 1 μM, replicates: in singlicate, n = 1
# SIK = details: concentration: 1 μM, replicates: in singlicate, n = 1
# SLK = details: concentration: 1 μM, replicates: in singlicate, n = 1
# SNARK = tested on: T9, SNARK; details: concentration: 1 μM, replicates: in singlicate, n = 1
# T9 construct: gene NUAK2
# SNRK = details: concentration: 1 μM, replicates: in singlicate; n = 1
# SRC = details: concentration: 1 μM, replicates: in singlicate, n = 1
# 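Note: KINOMEscan kinase panel screen.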
compound,measurement,setting,value
NC(=O)c1sc(-n2cnc3ccccc32)cc1OCc1ccccc1F [GSK1024306],%Inh,[1],0%
same,%Inh,[2],0%
same,%Inh,[3],32%
same,%Inh,[4],9%
same,%Inh,[5],31%
same,%Inh,[6],0%
same,%Inh,[7],0%
same,%Inh,[8],0%
same,%Inh,[9],82%
same,%Inh,S6K1,0%
same,%Inh,SBK1,21%
same,%Inh,SGK2,0%
same,%Inh,SGK3,0%
same,%Inh,SGK,4%
same,%Inh,SIK2,0%
same,%Inh,SIK,4%
same,%Inh,SLK,63%
same,%Inh,SNARK,29%
same,%Inh,SNRK,0%
same,%Inh,SRC,14%
Cn1cc(-c2ccc3c(c2)CCN3C(=O)Cc2cccc(C(F)(F)F)c2)c2c(N)ncnc21 [GSK2606414],%Inh,[1],0%
same,%Inh,[2],0%
same,%Inh,[3],2%
same,%Inh,[4],18%
same,%Inh,[5],0%
same,%Inh,[6],0%
same,%Inh,[7],0%
same,%Inh,[8],0%
same,%Inh,[9],12%
same,%Inh,S6K1,4%
same,%Inh,SBK1,9%
same,%Inh,SGK2,1%
same,%Inh,SGK3,21%
same,%Inh,SGK,19%
same,%Inh,SIK2,0%
same,%Inh,SIK,0%
same,%Inh,SLK,14%
same,%Inh,SNARK,14%
same,%Inh,SNRK,1%
same,%Inh,SRC,5%
Nc1nc(-c2cccnc2)c(-c2ccnc3ccccc23)s1 [GW684083],%Inh,[1],0%
same,%Inh,[2],11%
same,%Inh,[3],22%
same,%Inh,[4],3%
same,%Inh,[5],27%
same,%Inh,[6],8%
same,%Inh,[7],0%
same,%Inh,[8],0%
same,%Inh,[9],79%
same,%Inh,S6K1,18%
same,%Inh,SBK1,17%
same,%Inh,SGK2,9%
same,%Inh,SGK3,0%
same,%Inh,SGK,45%
same,%Inh,SIK2,0%
same,%Inh,SIK,4%
same,%Inh,SLK,18%
same,%Inh,SNARK,0%
same,%Inh,SNRK,0%
same,%Inh,SRC,2%
COc1ccc(NC(=O)Nc2ccc(C)c(-c3ccc(C(=O)Nc4ccncc4)cc3)c2)cc1 [GSK1398475],%Inh,[1],0%
same,%Inh,[2],16%
same,%Inh,[3],3%
same,%Inh,[4],0%
same,%Inh,[5],0%
same,%Inh,[6],0%
same,%Inh,[7],0%
same,%Inh,[8],0%
same,%Inh,[9],22%
same,%Inh,S6K1,0%
same,%Inh,SBK1,0%
same,%Inh,SGK2,0%
same,%Inh,SGK3,10%
same,%Inh,SGK,0%
same,%Inh,SIK2,0%
same,%Inh,SIK,7%
same,%Inh,SLK,0%
same,%Inh,SNARK,0%
same,%Inh,SNRK,0%
same,%Inh,SRC,0%
FC(F)(F)c1cc(Nc2nccc(-c3c(-c4ccc(Cl)cc4)nn4ncccc34)n2)ccc1Cl [GW829351],%Inh,[1],0%
same,%Inh,[2],0%
same,%Inh,[3],28%
same,%Inh,[4],11%
same,%Inh,[5],0%
same,%Inh,[6],0%
same,%Inh,[7],0%
same,%Inh,[8],0%
same,%Inh,[9],45%
same,%Inh,S6K1,0%
same,%Inh,SBK1,0%
same,%Inh,SGK2,0%
same,%Inh,SGK3,0%
same,%Inh,SGK,0%
same,%Inh,SIK2,0%
same,%Inh,SIK,0%
same,%Inh,SLK,0%
same,%Inh,SNARK,0%
same,%Inh,SNRK,0%
same,%Inh,SRC,0%
COC(=O)c1c(-c2ccccc2)c2cc(Cl)ccc2c(=O)n1Cc1ccc(S(C)(=O)=O)cc1,%Inh,[1],0%
same,%Inh,[2],5%
same,%Inh,[3],11%
same,%Inh,[4],5%
same,%Inh,[5],15%
same,%Inh,[6],9%
same,%Inh,[7],6%
same,%Inh,[8],0%
same,%Inh,[9],8%
same,%Inh,S6K1,0%
same,%Inh,SBK1,0%
same,%Inh,SGK2,0%
same,%Inh,SGK3,9%
same,%Inh,SGK,0%
same,%Inh,SIK2,9%
same,%Inh,SIK,2%
same,%Inh,SLK,19%
same,%Inh,SNARK,18%
same,%Inh,SNRK,0%
same,%Inh,SRC,23%
Fc1ccc(Nc2nccc(-c3c(-c4ccc(Cl)cc4)nn4ncccc34)n2)cc1F [GW829058],%Inh,[1],18%
same,%Inh,[2],27%
same,%Inh,[3],10%
same,%Inh,[4],31%
same,%Inh,[5],42%
same,%Inh,[6],6%
same,%Inh,[7],0%
same,%Inh,[8],30%
same,%Inh,[9],0%
same,%Inh,S6K1,4%
same,%Inh,SBK1,43%
same,%Inh,SGK2,17%
same,%Inh,SGK3,3%
same,%Inh,SGK,18%
same,%Inh,SIK2,0%
same,%Inh,SIK,0%
same,%Inh,SLK,6%
same,%Inh,SNARK,0%
same,%Inh,SNRK,0%
same,%Inh,SRC,14%
CS(=O)(=O)CCNCc1ccc(-c2ccc3ncnc(Nc4ccc(OCc5ccccc5)c(Cl)c4)c3c2)o1.Cl [GW574783],%Inh,[1],0%
same,%Inh,[2],0%
same,%Inh,[3],0%
same,%Inh,[4],4%
same,%Inh,[5],29%
same,%Inh,[6],17%
same,%Inh,[7],6%
same,%Inh,[8],6%
same,%Inh,[9],8%
same,%Inh,S6K1,0%
same,%Inh,SBK1,3%
same,%Inh,SGK2,0%
same,%Inh,SGK3,0%
same,%Inh,SGK,11%
same,%Inh,SIK2,0%
same,%Inh,SIK,0%
same,%Inh,SLK,25%
same,%Inh,SNARK,0%
same,%Inh,SNRK,0%
same,%Inh,SRC,2%
COc1ccc(-c2nc3n(c2-c2ccncc2)CCC3)cc1 [SKF-104493],%Inh,[1]; 1 µM,10% and 0%
same,%Inh,[2]; 1 µM,0% and 4%
same,%Inh,[3]; 1 µM,93.1% and 37%
same,%Inh,[4],0%
same,%Inh,[5]; 1 µM,12% and 5%
same,%Inh,[6]; 1 µM,1% and 0%
same,%Inh,[7],0%
same,%Inh,[8]; 1 µM,68% and 0%
same,%Inh,[9]; 1 µM,59% and 63%
same,%Inh,S6K1,0%
same,%Inh,SBK1; 1 µM,27% and 8%
same,%Inh,SGK2; 1 µM,16% and 0%
same,%Inh,SGK3; 1 µM,13% and 2%
same,%Inh,SGK; 1 µM,7% and 0%
same,%Inh,SIK2; 1 µM,0% and 2%
same,%Inh,SIK; 1 µM,0% and 5%
same,%Inh,SLK; 1 µM,20% and 36%
same,%Inh,SNARK; 1 µM,7% and 2%
same,%Inh,SNRK,0%
same,%Inh,SRC; 1 µM,18% and 0%
OCCOCCn1ccc2ncnc(Nc3ccc(Oc4cccc(Cl)c4)c(Cl)c3)c21,%Inh,[1],0%
same,%Inh,[2],0%
same,%Inh,[3],0%
same,%Inh,[4],0%
same,%Inh,[5],0%
same,%Inh,[6],3%
same,%Inh,[7],4%
same,%Inh,[8],0%
same,%Inh,[9],2%
same,%Inh,S6K1,0%
same,%Inh,SBK1,0%
same,%Inh,SGK2,0%
same,%Inh,SGK3,0%
same,%Inh,SGK,0%
same,%Inh,SIK2,0%
same,%Inh,SIK,0%
same,%Inh,SLK,39%
same,%Inh,SNARK,0%
same,%Inh,SNRK,0%
same,%Inh,SRC,0%
